PLAP act = activates human placental alkaline phosphatase; purified PLAP enzyme, luminescent substrate read-out; hits give high values; activation fold at 20 µM; AID 696; P05187; 96,000 tested, 1.2% active; in the data active = activation fold above about 2
M1 antagonist = blocks the rat M1 muscarinic receptor response to acetylcholine | B-score at 10 µM | CHO-M1 cells, Fluo-4 calcium, ACh EC80 antagonist mode; hits give low values | 64,000 tested, 3.4% active;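 active = calcium fluorescence response, raw or row-and-column corrected B-score, differing from the plate sample mean either way at a set confidence level, mostly lower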
Target sequence (P08482 whole entry, looked up): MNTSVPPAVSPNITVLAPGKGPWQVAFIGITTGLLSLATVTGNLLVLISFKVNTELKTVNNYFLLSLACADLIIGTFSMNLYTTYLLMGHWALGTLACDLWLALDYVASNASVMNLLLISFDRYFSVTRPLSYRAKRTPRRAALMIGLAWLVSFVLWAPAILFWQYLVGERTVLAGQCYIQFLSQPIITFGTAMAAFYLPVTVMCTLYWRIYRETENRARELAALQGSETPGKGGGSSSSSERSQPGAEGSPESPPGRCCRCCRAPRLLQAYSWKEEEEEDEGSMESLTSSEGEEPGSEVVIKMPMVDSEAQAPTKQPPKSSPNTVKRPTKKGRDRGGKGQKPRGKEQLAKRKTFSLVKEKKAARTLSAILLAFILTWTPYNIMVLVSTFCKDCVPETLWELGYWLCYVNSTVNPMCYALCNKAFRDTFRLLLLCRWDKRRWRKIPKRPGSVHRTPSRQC
M1 agonist = M1 muscarinic receptor agonism. 64,000 tested, 3% active. CHO-M1 cells, Fluo-4 calcium fluorescence, agonist mode; hits give high values. AID 626. B-score at 10 µM;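 active = fluorescence rise, raw or as B-score row- and column-corrected plate score, outside the 99.7% band of its plate's samples, either direction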
Cav3 T inh = blocks human Cav3.2 T-type calcium channel; 100,000 tested, 4% active; B-score at 10 µM; O95180; Cav3.2-expressing cells, Fluo-4 calcium fluorescence FDSS; hits give low values; AID 449739;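 active = single-dose well whose peak fluorescence ratio is a statistical outlier from its plate by either plate-standardised score or position-corrected B-score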
The depositor's hits bear a star; / = no result shown. An excerpt weighted towards active compounds, which were near 7.6% of everything screened.

SMILES	PLAP act	M1 antagonist	M1 agonist	Cav3 T inh
N#C/C(=C1\C(=O)Nc2c(Cl)cc(Cl)cc21)c1nnc2n1CCCCC2	1.3	/	/	0.067
O=C1NCC(O)=C1C=NC12CC3CC(CC(C3)C1)C2	0.7	-0.59	-0.0058	0.13
Cc1cc2oc(=O)cc(CN3CCc4ccccc43)c2cc1Cl	0.9	-0.46	0.27	-5.3*
CCOC(=O)N1CCC(Nc2c(N3CCN(c4cc(Cl)ccc4C)CC3)c(=O)c2=O)CC1	1.6	-0.6	-0.99	-4.1*
CCOC(=O)c1c(=O)n(O)c2ccc(OC)cc2[n+]1[O-]	0.6	/	/	-0.91
CCSc1nnc(NC(=O)CSc2nc3c(c(=O)n2CCOC)SC(C)C3)s1 (centres undefined)	/	0.0018	-0.74	-0.32
CCOC(=O)c1cnc(SCc2ccccc2)nc1N	0.8	-0.43	-0.17	-0.44
CCCn1c(NC(=O)c2ccc(Cl)c(S(=O)(=O)N3CCCC3)c2)nc2ccccc21	1.5	0.12	0.056	-3.1
COc1cccc(-c2nn(C)c3sc(C(=O)NCc4ccc(C)o4)cc23)c1	1.6	0.017	-0.49	-0.22
Cc1ccc(-c2cc(NC(=O)CSc3n[nH]c(N)n3)n(-c3ccccc3)n2)cc1	2.3*	/	/	1.3
Cc1nn(Cc2ccc(Cl)c(Cl)c2)c(C)c1NC(=O)c1cc(-c2ccco2)on1	/	-0.4	0.0082	-5.7*
N#CC1=C(c2ccccc2)N=P(N2CCOCC2)(N2CCOCC2)N=C1N1CCOCC1	/	0.54	0.086	/
O=C(NCCSc1c[nH]c2ccccc12)c1ccc(Br)o1	1.2	-0.039	0.074	-5*
CCCCCCCCN1[C@@H](CC(=O)OCC)c2cc(C(F)(F)F)ccc2S1(=O)=O	/	/	/	-4.2*
CCCCc1ccc(NS(=O)(=O)N(C)C)cc1	0.9	/	/	-4.3*
Cc1nn(C)c(C)c1NC(=O)CN1CCC(O)(c2ccc3c(c2)OCO3)CC1	1.2	-0.48	-0.6	0.72
Cc1cc(C)c(C#N)c(SC(F)F)n1	1	/	/	0.15
CCN1C(=O)C(O)(C2COC(C)(C)CC2=O)c2cc(Br)ccc21 (centres undefined)	1.2	-0.69	0.3	-0.21
O=C(O)C1=C[C@H](c2csc3ccccc23)C[C@H](OCCCCO)O1	/	/	/	-0.25
COc1ccc(Br)cc1C1N2CC3(C)CN1CC(C)(C2)C3=O (centres undefined)	1.6	0.76	-0.043	0.66
CCCC1=Nc2cc(C(=O)NCCCOC(C)C)ccc2Sc2ccccc21	1.1	/	/	-4.1
Cc1sc(NC(=O)CSC2=NCCS2)nc1-c1ccccc1	0.8	/	/	-4.4*
CCN(CC)C(=O)CSc1ccccc1N	1	-0.53	-0.01	0.0055
COc1ccc(C2C=C(c3ccc(Br)cc3)Nc3nc(N4C(=O)CCC4=O)nn32)cc1 (centres undefined)	1.9	0.25	21*	/
CCN(CC(=O)N1CCN(C)CC1)S(=O)(=O)c1ccc(Cl)cc1	1.4	0.069	-0.32	0.035
SMILES	PLAP act	M1 antagonist	M1 agonist	Cav3 T inh
CCCC(=O)c1c[nH]c(C(=O)NCCCN2CCOCC2)c1	1.2	/	/	-0.071
CCOc1ccccc1NC(=O)CC1Nc2ccccc2NC1=O (centres undefined)	/	-0.37	-1.3	-0.69
CCCn1cnc2cc(NCc3cccc(OC)c3O)ccc21	2.7*	-0.9	-0.55	-0.54
CCN(CC(=O)Nc1ccc(OC)c(OC)c1)S(=O)(=O)c1ccc(C)cc1	1	0.26	-0.86	1
Cc1ccc(-c2nnn(C(C)C(=O)N3c4ccccc4CCc4ccccc43)n2)cc1 (centres undefined)	/	/	/	-5.3*
CCN(CC)C(=O)c1sc(NC(=O)C(Sc2ccccc2)c2ccccc2)c(C(=O)OC(C)C)c1C (centres undefined)	1.6	/	/	-4.5*
Cc1nn(Cc2ccccc2)c(C)c1NC(=O)CSc1nnc(-c2cc(Cl)ccc2O)n1C	1.7	-0.4	-0.25	-0.014
O=C(NCCCN1CCc2ccccc2C1)Nc1ccc(Br)cc1	2.3*	/	/	-2.8
Cc1ccc(NC(=S)NNC(=O)c2cn(C)nc2C)cc1	2.3*	/	/	-0.54
CCN(CC)C(=O)N1c2ccccc2C=Cc2ccccc21	0.8	/	/	-8.6*
Cc1cc(OC(C)C(=O)N/N=C/CC(C)c2ccccc2)ccc1Cl (centres undefined)	1	/	/	-6.5*
O=C(Cn1nnc(-c2ccc(Cl)cc2)n1)NC1CCN(Cc2ccccc2)CC1	1.5	-1.9	-0.28	-5.9*
C=CCSc1nc2sc(-c3ccccc3)cc2c(=O)n1N	0.9	/	/	-0.12
O=C(CN(Cc1ccco1)C(=O)Cn1nnc(-c2ccc(F)cc2)n1)NC1CCCC1	1.1	-0.19	-1.1	/
O=C(NCc1ccc(F)cc1)c1cc2c(s1)CCCC2	0.5	/	/	-6.3*
Cc1ccc(C2CC(c3ccccc3)=NN2C(=S)Nc2ccccc2)o1 (centres undefined)	0.9	/	/	-7.5*
CCCOC(=O)c1ccc(Oc2c(-c3ccc(O)cc3O)n[nH]c2C)cc1	1.8	1.3	-0.32	-3
CCN(CC)Cc1nc2c(c(=O)[nH]1)C1(CCCC1)Cc1ccccc1-2	1.5	/	/	-6.7*
CCOC(=O)c1cc(NC(=O)CSc2nnc(CN3CCOCC3)n2C)ccc1Cl	/	/	/	1.7
C=CCNC(=O)C(C#N)c1nc2ccccc2nc1N1CCN(Cc2ccccc2)CC1 (centres undefined)	1.5	1.1	-1.7	0.16
CCn1c(CNc2cccc(Cl)c2)nnc1SCC(=O)OC1CCCCC1	1.8	-0.36	-0.35	/
CC(O)[C@@H](C(=O)N1CCNCC1)n1cc(CCCCN)nn1 (some centres undefined)	/	/	/	0.064
Cc1nn(-c2ccccc2)c(Cl)c1/C=C1\SC(=S)NC1=O	1.3	/	/	-4.5*
CCOc1ccc(N(C(=O)/C=C/C(=O)Nc2cc(C)on2)C(C(=O)NC2CCCC2)c2ccccc2C)cc1 (centres undefined)	1.3	/	/	-5.4*
CCCCNC(=O)c1cc2c(=O)n3cccc(C)c3nc2n1C	0.8	0.65	0.063	/
SMILES	PLAP act	M1 antagonist	M1 agonist	Cav3 T inh
c1n[nH]c(SCCCCSc2ncn[nH]2)n1	2.6*	0.86	-1.6	0.79
Cc1cc(N/C=C2\CCCCC2=O)no1	0.8	0.16	0.00055	-1
Cc1c(CCO)c(=O)n(-c2ccccc2)n1S(=O)(=O)c1c(Cl)cc(Cl)cc1Cl	1	/	/	-5.5*
CCOC(=O)c1[nH]c2ccc(Br)cc2c1NC(=O)CCN1CCN(C(=O)OCC)CC1	1.5	-0.5	2.6	-0.9
CCOCN(C(=O)Cn1c(COC)nc2ccccc21)c1c(C)cccc1CC	1.6	/	/	-3.3*
C=CCc1ccc(OCCOCCOc2ccccc2[N+](=O)[O-])c(OC)c1	1.3	/	/	-4.6*
O=C(NCC1(c2ccccc2)CCCC1)C(=O)N1CCOCC1	/	/	/	0.0095
Cc1nn(Cc2c(F)c(F)c(F)c(F)c2F)c(C)c1NC(=O)c1cccc(COc2ccc(Cl)cc2)c1	1	/	/	-5.3*
Cc1ccc(-c2nc(CS(=O)(=O)CC(=O)N3CCc4ccccc4C3)c(C)o2)cc1	1.1	-0.71	-0.16	-9*
O=c1c(O)c(-c2cccs2)oc2ccc(Cl)cc12	1	/	/	-4.8*
COC(=O)C1=C(C)OC(N)=C(C#N)C1c1c(C)nn(-c2ccccc2)c1Cl (centres undefined)	1.3	-0.11	-0.41	-5.1*
Cc1cc(-c2ccccc2)nc2cc(C(=O)NCc3ccco3)nn12	/	/	/	0.3
